Data taken from PubChem BioAssay AID1851 (National Center for Advancing Translational Sciences (NCATS), 2009).
Where “and” joins values, the source holds several entries; their conditions need not be identical. Equal values may be shown once. In all, about 16,000 compounds went through this assay and about 5,100 (32%) were called active. Roughly 25% stayed inconclusive and do not appear here. The list shows a part of the results. A number with no mark means an inactive call. The call rests on the fitted dose curve; in most records, active means well fitted curve in the direction sought with a large enough effect; inconclusive means small, poorly fitted or top-dose-only effect, or effect the other way; inactive means no such curve, though single readings can be large or run the other way.

Target: Cytochrome P450 3A4 (Homo sapiens) (UniProt P08684)
Assay: Cytochrome panel assay with activity outcomes
Conditions: recombinant CYP, pro-luciferin dealkylation, luminescence, p450-cyp3a4; series mostly up to 57.1 µM
On the % scale 0 is the no-effect control and ±100 the full control effect.

Cytochrome P450 3A4 (Homo sapiens), sequence (P08684 whole entry, looked up): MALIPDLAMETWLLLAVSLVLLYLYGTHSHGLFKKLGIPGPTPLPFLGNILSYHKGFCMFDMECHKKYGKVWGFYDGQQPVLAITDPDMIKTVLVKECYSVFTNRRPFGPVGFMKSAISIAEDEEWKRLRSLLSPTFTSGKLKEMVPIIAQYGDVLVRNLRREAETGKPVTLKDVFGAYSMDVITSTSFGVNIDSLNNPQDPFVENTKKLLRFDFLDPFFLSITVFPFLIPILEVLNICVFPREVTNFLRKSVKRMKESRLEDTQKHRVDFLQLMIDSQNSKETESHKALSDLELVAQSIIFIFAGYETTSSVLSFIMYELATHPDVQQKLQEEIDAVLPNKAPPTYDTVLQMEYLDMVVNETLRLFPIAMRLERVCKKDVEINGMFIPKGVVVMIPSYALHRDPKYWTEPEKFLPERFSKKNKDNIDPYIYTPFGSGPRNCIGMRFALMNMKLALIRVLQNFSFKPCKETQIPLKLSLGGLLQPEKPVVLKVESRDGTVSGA

Row | Compound | AC50 | activity, negative = inhibition
1 | CN(C(=O)c1cnc(N2CCN(c3ncccn3)CC2)c2ccccc12)c1ccc(Cl)cc1 | – | 28.1% [at 11.4 µM]
2 | C(=N\N1CCN(C2c3ccccc3-c3ccccc32)CC1)/c1cccnc1 | 12.6 µM (active) | –
3 | CCOC(=O)CC1NC(=O)c2ccccc21 (stereo not given) | inactive | –
4 | CN(C)Cc1ccccc1-c1cc(NCc2ccccc2)ncn1 | inactive | –
5 | Cc1cccc(C(=O)NC(=S)N2CCN(C)CC2)c1 | inactive | –
6 | CC(=O)NCCNc1ncnc2ccc(-c3ccccc3C(F)(F)F)cc12 | 6.31 µM (active) | –
7 | CC(C)[C@H](CO)Nc1nc(Nc2ccc(C(=O)O)c(Cl)c2)c2ncn(C(C)C)c2n1 | inactive | –
8 | COc1cccc(-c2noc(-c3cccnc3)n2)c1 | 5.01 µM (active) | –
9 | CS(=O)(=O)N1CCC[C@@]2(CCN(c3ccncc3)C2)C1 | 7.94 µM (active) | –
10 | O=S(=O)(c1cccc2cnccc12)N1CCNCC1 | 12.6 µM (active) | –
11 | N=C(N)N1CCc2ccccc2C1 | inactive | –
12 | COc1ccc2nc(SCC(=O)c3ccco3)[nH]c2c1 | 11.2 µM (active) | –
13 | Cn1cc([N+](=O)[O-])c(C(=O)Nc2cc(Oc3cccnc3)cc([N+](=O)[O-])c2)n1 | 0.501 µM (active) | –
14 | Cc1ccc2c(CC(=O)OCc3cc(=O)n4c(n3)sc3ccccc34)coc2c1 | 7.94 µM (active) | –
15 | O=C1[C@H]2[C@H]3[C@H](O)[C@H](O)C/C(=N/OC[C@@H](O)COCc4ccco4)[C@H]3CC[C@@H]2C(=O)N1C[C@@H]1CCCO1 | – | -13.4% [at 11.4 µM]
16 | O=C(Nc1nccs1)c1sc2cc(Cl)ccc2c1Cl | 10 µM (active) | –
17 | N#C[C@H]1CN[C@H](N)N[C@@H]1N | – | -6.92% [at 11.4 µM]
18 | Cc1cc(C(=O)CSc2nnc(-c3ccccc3)o2)c(C)n1CC1COc2ccccc2O1 (stereo not given) | 2.24 µM (active) | –
19 | COC(=O)Cn1c(=O)c2c(nc(Br)n2Cc2ccccc2Cl)n(C)c1=O | – | -4.19% [at 2.29 µM]
20 | C=CCCC(=O)Nc1nc(C)c(-c2csc(Nc3ccc(Cl)cc3)n2)s1 | 10 µM (active) | –

Row | Compound | AC50 | activity, negative = inhibition
21 | CC1CCC(C(=O)O)([C@H](Br)C(=O)O)CC1 (stereo not given in full) | – | -2.61% [at 11.4 µM]
22 | CC(=O)Oc1cc(C(C)C)c(OCCN(C)C)cc1C | inactive | –
23 | COc1ccc2cc3cc(C(=O)Nc4ccc5c(c4)OCO5)oc3nc2c1 | 0.355 µM (active) | –
24 | Cc1ccc2nc(Cc3ccc(N)cc3)[nH]c2c1 | 1.78 µM (active) | –
25 | Cc1ccc(C(=O)Nc2cc3c(oc2=O)CCCC3=O)cc1 | inactive | –
26 | CCN(CC)c1ccc2c(Cl)cc(=O)oc2c1 | 25.1 µM (active) | –
27 | COc1ccccc1-c1nc(NC2CC2)c2ccccc2n1 | 12.6 µM (active) | –
28 | CN(Cc1ccco1)c1ccnc(-c2ccccc2C(F)(F)F)n1 | inactive | –
29 | CCS(=O)(=O)N1CCC(C(=O)NCc2cccnc2)CC1 | – | -2.97% [at 2.29 µM]
30 | Cc1ccc(Sc2ccc(NC(=O)c3ccc(S(C)(=O)=O)cc3Cl)cc2)cc1 | inactive | –
31 | C=CCn1c(Cc2ccc(OC)cc2)nnc1SCC(=O)c1cccc([N+](=O)[O-])c1 | 1.41 µM (active) | –
32 | CSc1ccccc1NC(=O)CSCc1ccc(C)cc1 | – | -20% [at 11.4 µM]
33 | C/C(CCN1CCCCc2nc(C)c(C)cc21)=N\O[C@@H](C)c1cn([C@H](CO)Cc2ccccc2)nn1 | 3.98 µM (active) and 5.01 µM (active) | –
34 | COc1ccc2nc(C)cc(SCC(=O)NNC(=O)COc3ccc(C)cc3)c2c1 | 2.24 µM (active) | –
35 | COc1ccc(Oc2c(Cl)cnn(-c3ccccc3)c2=O)cc1 | 14.1 µM (active) | –
36 | N#CCCn1c(=O)c(-c2ccc(Cl)cc2)nc2cnc(Oc3cccc(Cl)c3)nc21 | inactive | –
37 | CCOC(=O)CSc1nnc(NC(=O)c2cccc(S(=O)(=O)N3CCCCCC3)c2)s1 | – | -15.1% [at 2.29 µM]
38 | O=C(c1cccc(F)c1)N1CCC[C@@]2(CCN(c3cccc(-c4ccccc4)c3)C2)C1 | 7.94 µM (active) | –
39 | O=C(CSc1cccc2cccnc12)OCC(=O)c1ccccc1 | – | 10.1% [at 2.29 µM]
40 | COc1cccc(-c2cc(C(F)(F)F)nc(N3CCN(c4ccccc4)CC3)n2)c1 | inactive | –

Row | Compound | AC50 | activity, negative = inhibition
41 | CO[C@@H]1COC(=O)C/C=C\[C@H](C)[C@@H](NS(=O)(=O)c2ccc(C)cc2)COC(=O)C/C=C\[C@@H]1C | 3.98 µM (active) and 3.16 µM (active) | –
42 | CC(C)=NO[C@@H](C)c1cn([C@H](CO)Cc2ccccc2)nn1 | – | -28.8% [at 11.4 µM] and -23.4% [at 11.4 µM]
43 | Cc1ccccc1OCC(=O)OC1CCN(C)CC1 | inactive | –
44 | c1csc(CNc2nc(-c3ccc4c(c3)OCO4)nc3ccccc23)c1 | 1 µM (active) | –
45 | NC(=S)c1ccc[n+]([C@@H]2O[C@@H](COP(=O)([O-])OP(=O)(O)OC[C@@H]3O[C@@H](n4cnc5c(N)ncnc54)[C@@H](OP(=O)(O)O)[C@H]3O)[C@@H](O)[C@H]2O)c1 | 12.6 µM (active) | –
46 | CCN(CC)CCOC(=O)C1(c2ccc([N+](=O)[O-])cc2)CCCC1 | – | -25.9% [at 25.6 µM]
47 | CC(C)(C)CNCCO | – | -3.67% [at 11.4 µM]
48 | CCCN(CCC)C(=O)[C@@H](CCC(=O)O)NC(=O)c1ccccc1 | inactive | –
49 | CNc1cc(-c2c(C)noc2C)ncn1 | inactive | –
50 | Cc1cc(C(=O)CSc2nnc(N)s2)c(C)n1CCc1ccc(F)cc1 | 0.316 µM (active) | –
51 | FC(F)(F)c1ccccc1-c1cncnc1NCc1cccs1 | 0.251 µM (active) | –
52 | Cc1ccc(OCC(=O)Nc2ccc(Cl)cc2)c(-n2nc3ccccc3n2)c1 | – | -10.5% [at 2.29 µM]
53 | CCC(=O)Nc1ccc(NC(=O)CSc2nnnn2-c2cccnc2)cc1C | 3.55 µM (active) | –
54 | Cn1c(=O)c2[nH]cnc2n(C)c1=O | inactive | –
55 | COC(=O)[C@@]1(Cc2ccccc2)[C@H]2c3cc(C(=O)N4CCCC4)n(CCc4ccccn4)c3C[C@H]2CN1C(=O)c1ccccc1 | 2 µM (active) | –
56 | CC(C)NC[C@H](O)COc1cccc2ccccc12 | inactive | –
57 | COc1ccc(CC(=O)O/N=C(\N)Cc2ccc(OC)cc2)cc1 | 10 µM (active) | –
58 | O=C(O)CCCCCn1c(SCC(=O)N2CCCC2)nc2ccsc2c1=O | inactive | –
59 | O=Nc1c(-c2c(O)[nH]c3ccccc23)[nH]c2ccccc12 | 7.94 µM (active) | –
60 | Cc1ccc(Nc2ncccc2C(=O)NCc2cccs2)c(C)c1 | 12.6 µM (active) | –
